Lamin A splicing = changes lamin A minigene splicing in HeLa cells. HeLa LMNA splicing GFP/RFP minigene ratio, 48 h. Potency, µM (top dose mostly 46.1 µM), without a hit: top-dose ratio change, negative = inhibition, hits mostly inhibitors. AID 1487. 200,000 tested, 0.01% active; active = well fitted inhibition curve with a large enough effect in the signal ratio, with a control signal flat, not every such curve was filed as active; inconclusive = small, poorly fitted or top-dose-only effect, or effect the other way, or a change in a side signal; the % refers to the signal ratio; note: potency is the fitted concentration of half-maximal effect
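S3 HeLa cells stably expressing lamin A-EGFP splicing minigene plus DsRed2, 600 cells/well, 48 h compound exposure at 37C. Laser-scanning cytometry; analysed as GFP (500-530 nm)/RFP (575-640 nm) total intensity ratio; 0.5% DMSO vehicle.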
Luc counter = Kinase-Glo luciferase inhibition (counter-screen). Q27757. Kinase-Glo luciferase, ATP luminescence, 8 min. Potency, µM (top dose mostly 38.3 µM), for the others: top-dose activity change, negative = inhibition, actives largely listed as inhibitors. 200,000 tested, 0.28% active. AID 1379; active = well fitted inhibition curve with a large enough effect; inconclusive = small, poorly fitted or top-dose-only effect; note: potency is the fitted concentration of half-maximal effect; nearly all actives have a fitted effect of over 60% in size
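Recombinant Kinase-Glo luciferase, 10 uM ATP (linear range), luciferin; imidazole pH 7.2 / KCl / MgCl2 / Tween / BSA buffer; 8 min RT; luminescence.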
HPGD block = blocks human HPGD enzyme activity | P15428 | purified HPGD, NADH fluorescence kinetic, PGE2 substrate | Potency, µM, without a hit: at the top dose activity change, negative = inhibition, usual class: inhibitors | 150,000 tested, 4.3% active | AID 894; note: potency is the fitted concentration of half-maximal effect
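20 nM HPGD preincubated 15 min at room temperature with compound in 50 mM Tris-HCl pH 8, 0.01% Tween 20. Started with 1 mM NAD+ and 30 uM prostaglandin E2; NADH fluorescence (360/450 nm) read 5 times over 30-s intervals, last minus first.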
PNC inhibitor = blocks assembly of the perinucleolar compartment; PC3M PTB-GFP, PNC prevalence imaging, 16 h; active compounds read low; activity change (PNC), negative = inhibition, % at 10 µM; 140,000 tested, 3.1% active; AID 2417;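 active = readout at or below -70, meaning at least 70% loss of cells showing the perinucleolar compartment, a nuclear body marking cancer cells; inconclusive = readout between -30 and a set limit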;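 note: plate controls were DMSO wells for no effect and camptothecin positive control wells for full effect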
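Read-out is percentage of cells bearing a perinucleolar compartment, from automated 20x imaging of fixed, Hoechst-stained PC3M PTB-GFP cells. Cells were seeded 4 h, then exposed 16 h to compound (23 nl of library stock) in duplicate plates.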
ALDH1A1 inh = ALDH1A1 (human) enzyme inhibition | Potency, µM (series often up to 75.3 µM), for inactives: top-dose activity, negative = inhibition, actives largely listed as inhibitors | 220,000 tested, 7.3% active | P00352 | Purified ALDH1A1, NADH fluorescence, propionaldehyde substrate | AID 1030;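 note: potency is the fitted concentration of half-maximal effect; plate controls were no enzyme wells and a reference inhibitor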
Target sequence (P00352 whole entry, looked up): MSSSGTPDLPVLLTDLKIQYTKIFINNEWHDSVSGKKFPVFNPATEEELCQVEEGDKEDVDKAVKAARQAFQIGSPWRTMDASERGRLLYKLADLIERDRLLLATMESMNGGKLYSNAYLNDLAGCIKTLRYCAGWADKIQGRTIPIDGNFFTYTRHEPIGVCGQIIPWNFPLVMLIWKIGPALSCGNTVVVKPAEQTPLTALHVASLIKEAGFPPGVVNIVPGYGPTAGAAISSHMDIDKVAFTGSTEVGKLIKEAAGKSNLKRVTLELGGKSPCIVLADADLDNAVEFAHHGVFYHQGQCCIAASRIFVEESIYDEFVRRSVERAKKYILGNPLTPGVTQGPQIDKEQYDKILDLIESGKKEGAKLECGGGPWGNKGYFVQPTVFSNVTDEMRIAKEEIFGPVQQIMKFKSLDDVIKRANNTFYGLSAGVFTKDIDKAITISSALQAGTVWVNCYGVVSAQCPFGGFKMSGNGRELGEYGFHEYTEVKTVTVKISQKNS
* = called active by the depositor; ? = inconclusive; . = not tested or not shown; [ ] = another dose, or the depositor's remark. In the library only some 10% were active in any assay of this set; here they are far more common. Unless noted, calls come from the whole dose curve; as a rule, active = well fitted inhibition curve with a large enough effect (not every such curve was filed as active); inconclusive = small, poorly fitted or top-dose-only effect, or another doubt; inactive = no such curve, though single readings can be large or run the other way. Unless noted, % is set by controls: 0 for no effect and ±100 for the full control effect.

SMILES	Lamin A splicing	Luc counter	HPGD block	PNC inhibitor	ALDH1A1 inh
C[Si](C)(C)C#Cc1ccccc1NC(=S)Nc1ccccc1	.	-4%	?	.	13µM*
O=S(=O)(Nc1ccc2c(c1)OCCO2)c1ccc2oc3ccccc3c2c1	?	2%	28µM*	38	?
Cc1cccc2cc(-c3nc4c(C)cccn4c3NCc3ccco3)c(=O)[nH]c12	-1%	-5%	2%	15	20µM*
Cc1ccc(-n2ncc3c(=O)n(CC#N)cnc32)cc1C	19%	-2%	-24%	21	16µM*
CNC(=O)c1ccc(-n2nc(C)cc2-c2ccccc2)cc1	5%	-7%	-19%	?	?
CCSC1=NSC2=NC(=O)/C(=C\c3coc4ccccc4c3=O)C(=N)N12	-17%	-2%	28µM*	?	?
Brc1cccc(-c2cnc3n2CCCCC3)c1	?	-3%	?	7	-6%
CCc1ccc(C(=O)Cn2ncc(Cl)c(Cl)c2=O)cc1	?	-2%	-2%	6	14µM*
O=C1c2ccccc2C(=O)N1c1ccc(-c2nc3ccccc3o2)cc1	3%	.	.	?	14%
Cc1cc(C)nc(N2CCN(c3nnnn3-c3ccccc3)CC2)n1	-5%	-2%	-6%	12	22µM*
CN(C)S(=O)(=O)c1cccc(NC(=S)Nc2ccc(Cl)cc2Cl)c1	-10%	5%	?	?	13µM*
COc1ccc(CN(C(=O)Nc2cccc(Cl)c2)c2ccccn2)cc1OC	-12%[46 µM]	.	.	.	.
N#C/C(=C\c1cn[nH]c1-c1ccc(Cl)cc1)C(=O)NC1CC1	?	-2%	-6%	-25	2%
CC(C)N(Cc1ccccc1)C(=O)CCS(=O)(=O)c1cc2c(cc1Cl)NC(=O)CO2	9%[46 µM]	.	.	.	.
CCCOc1ccc(C2NC(=S)NC(c3ccccc3)=C2C(=O)Nc2ccc(C)cc2)cc1OC (centres undefined)	-4%	1%	-10%	?	0.35µM*
O=C(Cc1ccccc1)NCc1ccc2c(c1)OCO2	11%	2%	32µM*	10	-6%
CCOc1ccc(NC(=O)CSC2=Nc3ccccc3C3=NC(Cc4ccccc4)C(=O)N23)cc1 (centres undefined)	13%[46 µM]	.	.	.	.
c1ccc(-c2cnn3nnnc3n2)cc1	-1%	1%	-14%	-11	11%
Cc1c(Cl)cccc1NC(=O)CNc1cccc(S(=O)(=O)N(C)C)c1	-18%	-2%	-4%	-13	-36%
Cc1nn(-c2ccc(N3CCOCC3)nn2)c(C)c1CCC(=O)NCc1ccc(Cl)cc1	-8%[46 µM]	.	.	.	.
CC(=NCCN1CCNCC1)C1=C(O)CC(C)(C)CC1=O	?	.	.	?	25µM*
COCCCNC(=O)c1ccc2c(=O)n(CC3CCCO3)c(=S)[nH]c2c1 (centres undefined)	-3%	0%	-16%	72	?
O=C(CCc1c[nH]c2ccccc12)N1CCN(c2ccc(O)cc2)CC1	?	5%	.	.	8.9µM*
CC(=O)N1CCc2c(sc(NC(=O)c3ccc([N+](=O)[O-])o3)c2C#N)C1	?	-20%	.	.	3.2µM*
COc1ccc(Cn2ccnc2SCC(=O)NCc2ccccc2)cc1	-8%[46 µM]	.	.	.	.
SMILES	Lamin A splicing	Luc counter	HPGD block	PNC inhibitor	ALDH1A1 inh
CC1CN(C(=O)COC(=O)c2ccc(N)c([N+](=O)[O-])c2)CC(C)O1 (centres undefined)	-4%	4%	28µM*	?	?
CCCN1C(=O)/C(=C/c2ccc3c(c2)OCO3)NC1=S	.	0%	.	.	2.2µM*
CCCCc1cc(=O)oc2cc(C)cc(O)c12	7%	0%	-12%	62	8.9µM*
COc1ccc(N2CCC(CNC(=O)Nc3ccc(Cl)cc3)C2)cc1 (centres undefined)	?	5%	.	.	5.6µM*
CCCc1cc(=O)[nH]c(SCc2nc(-c3ccc(OC)cc3)no2)n1	0%[46 µM]	.	.	.	.
CCCCNC(=S)N(C)/N=C/c1ccccc1C(=O)O	19%	0%	-9%	20	1%
COc1ccc(C(=O)N2CCN(C3CCN(Cc4ccccc4)CC3)CC2)cc1OC	10%	2%	4%	5	?
CCNc1ncc2nc(CCc3ccccc3)c(=O)n(C)c2n1	.	-2%	?	.	?
COc1ccccc1NC(=O)C1=C(C)Nc2ncnn2C1c1ccc[nH]1 (centres undefined)	-16%[46 µM]	.	.	.	.
Cc1ccccc1CNC(=O)c1c(C)oc2c1C1=NCCN1C=N2	12%[46 µM]	.	.	.	.
O=C(/C=C/c1ccc(O)cc1)c1ccc(O)cc1O	?	-3%	-16%	11	5%
C=CCn1c(=S)[nH]c2scc(-c3ccc(C)o3)c2c1=O	-12%[46 µM]	0%	.	.	?
COc1cc(/C=C2\SC(=O)N(c3ccccc3Cl)C2=O)cc([N+](=O)[O-])c1O	.	-3%	.	.	0.16µM*
CC(C)(C)NC(=O)CSc1nnc(-c2ccncc2)o1	9%	-1%	-5%	?	3%
COC(=O)C1CCN(S(=O)(=O)c2ccc(N3CCCCS3(=O)=O)cc2)CC1	-8%[46 µM]	.	.	.	.
CCOC(=O)c1ccc(CC2S/C(=C(\C#N)C(C)=O)NC2=O)cc1 (centres undefined)	?	-2%	14µM*	-27	-14%
CCOCc1cnc(C)nc1NCC(=O)c1c(C)n(C)c2ccc(OC)cc12	13%	-2%	-7%	6	32µM*
Cc1cccc(NC(=O)/C(=C\c2ccc([N+](=O)[O-])o2)NC(=O)c2ccc(Cl)cc2)c1	?	-1%	-28%	-23	4.5µM*
O=S(=O)(c1ccc(Br)cc1)N1CCCC1c1nc2ccccc2s1 (centres undefined)	?	5%	-9%	-100*	-13%
COC(=O)C1=C(C)NC(C)=C(C(=O)OC(C)C)[C@H]1c1cccc2nonc12	?	2%[17.1 µM]	-4%	.	-9%[20.9 µM]
COc1ccc2c(c1)c(CC(=O)OCC(=O)O)c(C)n2C(=O)c1ccc(Cl)cc1	19%[46 µM]	2%	-12%	.	8%
CN1CCN(C(CNC(=O)C(=O)Nc2ccccc2)c2ccc3c(c2)OCO3)CC1 (centres undefined)	-7%[46 µM]	.	.	.	.
COc1ccc(C(=O)CN2C(=O)N(c3cc(C)cc(C)c3)S(=O)(=O)c3ccccc32)cc1	-4%[46 µM]	.	.	.	.
Cc1ccc2[nH]c3nc(CCCn4ccnc4-c4ccccc4)nnc3c2c1	.	.	.	.	-11%[13.5 µM]
CC(=O)N1CCN(C(=S)c2ccc(N(C)C)cc2)CC1	?	-2%	20µM*	9	8.9µM*
COC(=O)c1c(-c2cccs2)csc1NC(=O)c1ccc(C(C)C)cc1	-27%[46 µM]	.	.	.	.
O=c1c(O)c(-c2cccc(O)c2)oc2ccccc12	.	0%	28µM*	.	?
COCCCNC(=O)C1CC(=O)N(Cc2ccc(OC)cc2)C1 (centres undefined)	5%	-2%	-1%	-2	5%

Source: PubChem
